Bioassay records as filed in PubChem.
The sample as a whole holds a higher share of hits than the screen did.
PI5P4K alpha inh = qHTS for Inhibitors of phosphatidylinositol 5-phosphate 4-kinase (PI5P4K); Phosphatidylinositol 5-phosphate 4-kinase type-2 alpha (Homo sapiens), P48426; PI5P4Kalpha enzyme, ADP-Glo luminescence, 60 min; stronger effect = lower value; max response, %; actives 1.2% (n = 330,000); AID 652105, 2013; active = max response of -50% or lower; inconclusive = between -30% and -50%; inactive = -30% or higher; note: value at the top dose of about 77 µM
Target sequence (P48426 whole entry, looked up): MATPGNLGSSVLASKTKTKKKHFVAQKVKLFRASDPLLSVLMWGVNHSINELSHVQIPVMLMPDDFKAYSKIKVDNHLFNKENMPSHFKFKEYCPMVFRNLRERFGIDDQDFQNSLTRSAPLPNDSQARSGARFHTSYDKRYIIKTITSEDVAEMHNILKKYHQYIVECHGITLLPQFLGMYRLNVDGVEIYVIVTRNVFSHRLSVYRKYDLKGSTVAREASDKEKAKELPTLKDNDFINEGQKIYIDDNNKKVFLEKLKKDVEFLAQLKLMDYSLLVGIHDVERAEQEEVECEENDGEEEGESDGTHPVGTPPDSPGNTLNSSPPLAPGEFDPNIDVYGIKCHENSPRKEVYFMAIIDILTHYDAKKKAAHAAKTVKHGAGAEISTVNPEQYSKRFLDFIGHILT
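Controls without substrate or without enzyme flank wells where PI5P4Kalpha converts substrate using 5 microM ATP (final). Incubation lasts 60 minutes at room temperature; ADP formed is read by ADP-Glo luminescence.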
PI4K2A block = qHTS for small molecular inhibitors of PI4K2A; Phosphatidylinositol 4-kinase type 2-alpha (Homo sapiens), Q9BTU6; purified PI4K2A, ADP-Glo luminescence, 1 h; stronger effect = lower value; activity change, negative = inhibition, % at 76.9 µM; actives 0.13% (n = 420,000); in the data active = activity change below about -50%; inconclusive = mostly about -30% to -49%
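ADP-Glo luminescence measured ADP generated by PI4K2A enzyme (4 ug/mL before mixing) with 1.2 mM PI substrate (pre-mix) and 300 microM ATP (pre-mix). Tris pH7.5 buffer with MgCl2, Triton X-100; 1 h reaction at ambient temperature.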
Tb PGK inh = qHTS Assay to Find Inhibitors of Phosphoglycerate Kinase; Phosphoglycerate kinase, glycosomal (Trypanosoma brucei brucei), P07378; PGK/GAPDH coupled, Kinase-Glo luminescence, 60 min; Potency, µM (highest dose often 57.5 µM), hits mostly inhibitors; actives 0.043% (n = 380,000); AID 602233, 2012; note: nearly all actives have a fitted effect of over 60% in size
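Luminescent ATP detection (Kinase-Glo Plus) follows a 60-minute room-temperature incubation, with wells lacking PGK as controls. Buffer: 100 mM TEA (pH 7.6), 5 mM MgCl2, 0.01% Tween-20. Coupling enzyme GAPDH (100 nM final) supplies unstable 1,3-BPG in-well.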
Pin1 inhibitor = qHTS Assay to Find Inhibitors of Pin1; Potency, µM (top dose mostly 115 µM), actives largely listed as inhibitors; Pin1 FP peptide displacement, HiFluor488, 10 min; AID 504891, 2011; Peptidyl-prolyl cis-trans isomerase NIMA-interacting 1 (Homo sapiens), Q13526; actives 0.009% (n = 390,000); active = well fitted inhibition curve with a large enough effect in the polarisation, with a control signal flat, not every such curve was filed as active; inconclusive = small, poorly fitted or top-dose-only effect, or effect the other way, or a change in a side signal; inactive = no such curve, though single readings can be large or run the other way; the % refers to the polarisation
Target sequence (Q13526 whole entry, looked up): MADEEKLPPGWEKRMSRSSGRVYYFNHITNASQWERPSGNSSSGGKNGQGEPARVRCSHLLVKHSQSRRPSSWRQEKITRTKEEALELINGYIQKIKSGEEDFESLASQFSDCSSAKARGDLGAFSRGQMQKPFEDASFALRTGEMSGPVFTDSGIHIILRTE
Tb PFK inh-1 = qHTS Assay to Find Inhibitors of T. brucei phosphofructokinase; ATP-dependent 6-phosphofructokinase (Trypanosoma brucei brucei), O15648; T. brucei PFK, ADP-Glo luminescence; Potency, µM (doses to about 57.5 µM), hits mostly inhibitors; actives 0.17% (n = 330,000); note: nearly all actives have a fitted effect of over 60% in size
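Activity is normalized to no-enzyme wells (full inhibition) and 1.25 nM enzyme wells (no inhibition). Reaction: 0.5 mM F6P, 0.1 mM ATP, 45 min RT, ADP-Glo luminescence; concentration-response curves fitted and classed by quality.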
Tb PFK KinaseGlo = Tb PFK orthogonal confirmatory assay using ATP depletion (Kinase-Glo Plus) as an alternative measure of Tb PFK activity: Hit Validation. shares compounds with Tb PFK inh-1. Tb PFK enzyme, ATP depletion, Kinase-Glo Plus luminescence. Potency, µM (series often up to 57.5 µM). actives 47% (n = 1,100); calls by dose curve; note: nearly all actives have a fitted effect of over 60% in size
Tb PFK inh-2 = Inhibitors of T. brucei phosphofructokinase: Hit Validation; shares compounds with Tb PFK inh-1; purified T. brucei PFK, ADP-Glo luminescence, 45 min; Potency, µM (top dose mostly 57.5 µM), usual class: inhibitors; actives 41% (n = 1,100); AID 504637, 2011; note: nearly all actives have a fitted effect of over 60% in size
Large screens that a line does not name were inactive (follow-up assays come after a bar, where shown). Unless noted, calls come from the whole dose curve; as a rule, active = well fitted curve in the direction sought with a large enough effect; inconclusive = small, poorly fitted or top-dose-only effect, or another doubt; inactive = no such curve, though single readings can be large; an effect the other way counts as inactive or inconclusive.

O=C(COc1ccccc1Cl)N1CCN(CCc2ccccn2)CC1	none (no result: PI5P4K alpha inh, Tb PFK inh-1)
CC(C)c1ccc(OCC(=O)N2CCN(CCc3ccncc3)CC2)cc1	none (no result: PI5P4K alpha inh, Tb PFK inh-1)
Cc1ccc(-c2nc(CN3C(=O)CN=C(c4ccccc4)c4ccccc43)c(C)o2)cc1	none (no result: PI5P4K alpha inh, Tb PFK inh-1)
CC(c1ccccc1)n1cc(C(=O)NC2CCCC2)nn1 (stereo not drawn)	none (no result: PI5P4K alpha inh, Tb PGK inh, Pin1 inhibitor, Tb PFK inh-1)
O=C(N/N=C\c1ccc[nH]1)C1COc2ccccc2O1 (stereo not drawn)	Tb PFK inh-1 24µM | Tb PFK KinaseGlo 9.5µM | Tb PFK inh-2 19µM
COc1ccc(NC(=O)c2cccn(Cc3ccc(Cl)cc3)c2=O)c(OC)c1	none (no result: PI5P4K alpha inh, Tb PFK inh-1)
CC(C)C[C@H](NC(=O)C1CC(=O)N(c2ccc3c(c2)OCO3)C1)C(=O)NCc1ccco1 (stereo partly drawn)	Tb PFK inh-1 inconclusive
Cc1c(Br)c([N+](=O)[O-])nn1CC(=O)Nc1cccc2nonc12	PI5P4K alpha inh inconclusive, Tb PFK inh-1 7.57µM | Tb PFK KinaseGlo 4.78µM | Tb PFK inh-2 2.69µM
O=C(O)C1CCCCC1C(=O)Nc1cccc(Br)c1 (stereo not drawn)	PI5P4K alpha inh inconclusive, Tb PGK inh inconclusive, Tb PFK inh-1 16.9µM | Tb PFK KinaseGlo 12µM | Tb PFK inh-2 26.9µM
C#C[C@]1(O)C=C[C@H]2[C@@H]3CCC4=CC(=O)CC[C@@H]4[C@H]3CC[C@@]21CC	none (no result: PI5P4K alpha inh, Tb PGK inh, Pin1 inhibitor, Tb PFK inh-1)
O=C(Nc1ccc(Cl)c([N+](=O)[O-])c1)c1ccncc1	Tb PFK inh-1 inconclusive | Tb PFK KinaseGlo inconclusive | Tb PFK inh-2 inconclusive
COP(=S)(OC)Oc1cc(Cl)c(Cl)cc1Cl	none (no result: PI5P4K alpha inh, Tb PGK inh, Pin1 inhibitor, Tb PFK inh-1)
C[C@]12CC[C@H]3[C@@H](CCC4=CC(=O)CC[C@@]43C)[C@@H]1CC[C@@H]2C(=O)O	none (no result: PI5P4K alpha inh, Tb PGK inh, Pin1 inhibitor, Tb PFK inh-1)
COc1ccc(NC(=O)CNc2cccc(C#N)c2)cc1Cl	Tb PFK inh-1 inconclusive | Tb PFK KinaseGlo inconclusive | Tb PFK inh-2 inconclusive
O=C1C2C3C=CC(CO)(O3)C2C(=O)N1c1ccccc1-c1ccccc1 (stereo not drawn)	Tb PFK inh-1 21.3µM (no result: PI5P4K alpha inh) | Tb PFK KinaseGlo 23.9µM | Tb PFK inh-2 inconclusive
C=CCn1c(O)c(/C(CC)=N/NC(=S)Nc2ccccc2)c(=O)[nH]c1=O	none
COc1ccc(/C=C2\Oc3cc(OC(=O)N4CCOCC4)ccc3C2=O)c(OC)c1	Pin1 inhibitor inconclusive
CCO[C@H]1O[C@@H]2OC3(C)CC[C@H]4[C@H](C)CC[C@@H]([C@H]1C)[C@@]24OO3	none (no result: PI5P4K alpha inh, Tb PGK inh, Pin1 inhibitor, Tb PFK inh-1)
COc1ccc(/C=C/c2nc3ccccc3c(=O)n2-c2ccc(C)cc2)cc1O	none (no result: PI5P4K alpha inh, Tb PFK inh-1)
N#Cc1ccccc1OCC(=O)N1CCN(CC(=O)Nc2ccc(F)cc2)CC1	none
CC(C)(C)Cc1nnc(NC(=O)COc2ccc(Cl)cc2Cl)o1	none (no result: PI5P4K alpha inh, Tb PGK inh, Pin1 inhibitor, Tb PFK inh-1)
Cc1ccc(NC(=O)NCc2ccc3c(c2)CCN3C(=O)c2ccccc2)c(Cl)c1	Pin1 inhibitor inconclusive (no result: PI5P4K alpha inh, Tb PFK inh-1)
COc1cc(/C=C(\C#N)c2nc3ccccc3s2)cc([N+](=O)[O-])c1O	PI5P4K alpha inh -72.2, Tb PGK inh inconclusive, Pin1 inhibitor inconclusive, Tb PFK inh-1 inconclusive | Tb PFK KinaseGlo inactive | Tb PFK inh-2 inconclusive
